Only a selection was taken, and hits are over-represented in it overall.
HIV RNase H inh = HIV-1 RT RNase H inhibitors, primary screen, biochemical, fluorescence | Gag-Pol polyprotein (Human immunodeficiency virus type 1 group M subtype B (isolate … | RT-RNase H RNA/DNA duplex cleavage | inhibition, % at 10 µM | 65,000 compounds, 1.9% hits | AID 565, 2006; in the data active = inhibition above about 50%
RmlCD inh mix = RmlC and RmlD coupled enzyme inhibitors, primary screen, biochemical, 384-well, compound mixtures, retest. RmlC/RmlD coupled enzyme inhibition, 384-well mixture HTS. inhibition, % at 5.5 µM. 110,000 compounds, 0.39% hits. AID 1532, 2009; in the data active = inhibition above about 30%, passing the limit was not always enough; inconclusive = no clear call, values can overlap the other calls
RmlCD artifact = counter-screen for RmlC/RmlD inhibitors: fluorescence artifact, dose response, artefact control, biochemical; shares compounds with RmlCD inh mix; RmlC/RmlD assay fluorescence artifact counter-screen; calls only; 360 compounds, 96% hits; AID 1696, 2009; call rule not given here;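 note: compound alone with no enzyme and no substrates present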
Hits are given with their value; . = inactive; ? = inconclusive; / = not tested or not shown; + = active, no number.

SMILES	HIV RNase H inh	RmlCD inh mix	RmlCD artifact
O=C(c1ccc(-c2ccccc2Cl)s1)N1CCOCC1	/	.	/
CCOC(=O)c1ccc(N2Cc3cc(C)c(C)cc3C2)cc1O	.	/	/
COc1cccc(-c2nnc3sc(C4CCCCC4)nn23)c1	.	.	/
COCCCn1c(=N)c(C(=O)NC2CCCCC2)cc2c(=O)n3ccccc3nc21	/	49	+
CCOC(=O)CN1C(=O)N[C@@H](c2cccc(C(F)(F)F)c2)C(C(=O)OC)=C1C	/	.	/
CC(=O)c1cc2c(O)c(O)ccc2o1	.	.	/
CC(C)(C)c1ccc(OCc2ccc(C(=O)N/N=C/c3ccc([N+](=O)[O-])cc3)o2)cc1	/	.	/
COc1ccc(COc2cc(-c3cccc(OC)c3)nc3ccc(N)cc23)cc1	/	.	/
O=C(N1CCOCC1)N1CCC(NC(=O)C23CC4CC(CC(C4)C2)C3)CC1	.	.	/
CCOc1ccccc1Oc1c(C)oc2c(CN3CCN(C)CC3)c(O)ccc2c1=O	.	.	/
CC(C)(C)n1ncc2c(=O)n(CC(=O)N3CCN(c4ccccc4)CC3)cnc21	.	.	/
O=C(Cc1ccccc1)N1CCN(C/C=C/c2ccccc2)CC1	.	.	/
C[n+]1cc(-c2ccccc2)n2c1CCCCC2	/	.	/
COc1ccc2cc3cc(C(=O)NCC4CCCO4)oc3nc2c1 (stereo unspecified)	.	105	+
CC1CCN(c2ccc3c(c2)S(=O)(=O)c2ccccc2C3=O)CC1	/	.	/
CCOC(=O)c1nn(-c2ccc(F)cc2)c2nc(CC(C)C)c(C#N)c(=O)n12	/	51	+
O=C(NC1CCN(C(=S)NCc2ccco2)CC1)NC12CC3CC(CC(C3)C1)C2	/	.	/
CC(Sc1nc(N(C)C)nc(N2CCOCC2)n1)C(=O)Nc1ccccc1 (stereo unspecified)	.	.	/
COc1ccc(C(=O)C(CO)Oc2ccccc2OC)cc1OC (stereo unspecified)	.	/	/
Cc1cc2oc(=O)cc(CN3CCC(C)CC3)c2cc1Cl	.	.	/
N=c1c(C(=O)NC2CCCC2)cc2c(=O)n3ccccc3nc2n1C1CCCC1	.	85	+
C=CCc1cc(C=O)cc(OC)c1OCc1c(Cl)cccc1Cl	/	.	/
N#Cc1cc2c(nc1SCC(=O)Nc1nccs1)CCCCC2	.	.	/
COC(=O)c1sc2cnccc2c1N	.	34	+
CC1CN(C(=O)c2cc3c(s2)CCC3)CC(C)O1 (stereo unspecified)	.	.	/
SMILES	HIV RNase H inh	RmlCD inh mix	RmlCD artifact
Cc1cc(Cl)ccc1Oc1nc(-c2ccc(F)cc2)ccc1C#N	/	.	/
COc1ccc(OCc2nnc(SCC(=O)N3CCCc4ccccc43)n2-c2ccc(C)cc2)cc1	/	.	/
CCOC(=O)C(C(=O)Nc1cccc(C)c1)C1CCCCC1 (stereo unspecified)	/	.	/
C=CCOC(=O)C1=C(C)NC(SCC(=O)NC(=O)OCC)=C(C#N)C1c1cccnc1 (stereo unspecified)	.	30.3	+
COc1ccc(-n2nc3cc(C)c(NC(=O)c4cccnc4)cc3n2)cc1	.	/	/
Cc1cccc(NC(=O)CSc2nc3ccccc3o2)c1	/	.	/
COC(=O)c1cc2c(=O)n3ccccc3nc2n(C(C)C)c1=N	.	/	/
CC(C)c1nc(N2CCN(C(=O)c3ccccc3)CC2)c(C#N)c2c1COC(C)(C)C2	.	.	/
O=c1[nH]c(-c2ccc(Cl)cc2)nc2c1cnn2-c1ccccc1	.	.	/
CCOc1ccccc1Oc1c(C)oc2cc(OC(=O)c3ccco3)ccc2c1=O	/	.	/
Cc1csc(NC(=O)c2cc3c(s2)-c2ccccc2OC3)n1	.	.	/
Clc1ccc(/C=N/c2c(-c3ccco3)nc3ccccn23)cc1	/	.	/
c1ccc2sc(N3CCOCC3)nc2c1	/	.	/
Cc1ccc(C)c(/C(O)=C2\C(=O)C(=O)N(CCCn3ccnc3)C2c2cccnc2)c1 (stereo unspecified)	/	.	/
CCN(CC)CC(=O)Nc1ccc(-c2nc3cc(NC(=O)CN(CC)CC)ccc3o2)cc1	.	.	/
CSc1ccc(-c2c(C#N)c(N)nc3c2CCCC3)cc1	.	33.4	+
COc1ccc(OC)c(NC(=O)CSc2nnc(Cn3nnc4ccccc43)n2C)c1	/	.	/
C=CCn1c(SCC(=O)NC(=O)NC2CCCC2)nnc1C1CCCCC1	.	.	/
COc1ccc(-c2nc(C#N)c(N3CCC(C(N)=O)CC3)o2)cc1OC	/	40.7	+
COC(=O)c1ccc(N2C(=O)CC(NCc3ccccc3)C2=O)cc1 (stereo unspecified)	.	.	/
C=CCOC(=O)C1=C[C@@H](c2csc3ccccc23)[C@H](CCCO)[C@@H](OCC)O1	/	.	/
CN(C)C(=O)COC(=O)c1cc(Cl)cc(Cl)c1N	/	36	+
COc1ccc2[nH]c(=O)c(CN(CCO)C(=O)c3ccccc3F)cc2c1	.	.	/
CC1=C(C#N)C(c2cccnc2)C2=C(CCCC2=O)N1 (stereo unspecified)	/	32	+
Cc1ccc(C(=O)CSc2ccccn2)cc1	.	.	/
SMILES	HIV RNase H inh	RmlCD inh mix	RmlCD artifact
Cc1cccn2c(=O)c3cc(C(=O)NC4CCCC4)c(=N)n(C4CCCC4)c3nc12	.	79	+
CN1CCc2nc(SCCOc3ccccc3)c(C#N)cc2C1	.	.	/
CCc1ccc(-c2cc(C(F)(F)F)n3nc(C(=O)Nc4cnn(Cc5ccccc5C)c4)cc3n2)s1	/	+	+
CCn1c(/C=N/n2cnnc2)nc2ccccc21	.	73.2	+
COC(=O)CSc1nc2cc(C)ccc2cc1C#N	.	.	/
CCc1nnc(NC(=O)CSc2nc3c(cc2C#N)CCC3)s1	.	56	+
NC(=O)c1nsnc1-c1ccccc1O	.	.	/
COCCOC(=O)c1c(N)n(Cc2ccccc2)c2nc3ccccc3nc12	.	.	/
O=C(c1ccc(Cl)c(S(=O)(=O)NCc2ccccc2)c1)N1CCN(c2ccccn2)CC1	/	.	/
CCOC(=O)c1nn(-c2ccccc2C)c2nc(-c3ccc(C)cc3)c(C#N)c(=O)n12	/	.	/
CCOC(=O)c1ccc(COC(=O)c2ccc(-c3nnc(-c4ccccc4)o3)cc2)o1	.	.	/
Brc1ccccc1Cn1c(-c2cscn2)nc2ccccc21	/	.	/
CCOC(=O)CC(=O)CSc1nc(-c2cccnc2)ccc1C#N	.	/	+
COc1ccc2c(c1)-c1ccccc1S(=O)(=O)N2C(C)=O	.	131	+
Cc1ccc(CN2CC(C(=O)Nc3ccc4c(C)cc(=O)oc4c3)CC2=O)cc1 (stereo unspecified)	.	.	+
CCOc1ccc(Nc2oc(-c3ccco3)nc2C#N)cc1	.	.	/
O=S(=O)(c1ccc2c(c1)OCCO2)N(Cc1ccc(F)cc1)Cc1nnc(-c2cccs2)o1	.	.	/
CCCCc1ccc(NS(=O)(=O)c2cccs2)cc1	/	.	/
CC(C)OC(=O)CC(=O)CSc1nc2c(cc1C#N)CCCC2	.	59	+
COc1ccc(-c2cc(C(=O)N3CCN(c4ccccc4)CC3)no2)cc1OC	/	.	/
CC(C)OC(=O)CC(=O)CSc1nc2c(cc1C#N)CCCCC2	/	+	+
Cc1cc(=O)oc2c(CN3CCC(C)CC3)c(O)c(Cl)cc12	.	149	+
C=CCn1c(=O)c(C#N)cc2c(=O)n3ccccc3nc21	.	58	+
CC1Cc2ccccc2N1C(=O)c1cc2c(=O)n3ccccc3nc2n1C (stereo unspecified)	.	.	/
CCc1nc(SCc2ccc(C(=O)OC)o2)c2c(=O)n(C)c(=O)n(C)c2n1	.	.	/
